Assay results reported in ChEMBL document CHEMBL4513216, “Probing the Open Global Health Chemical Diversity Library for Multistage-Active Starting Points for Next-Generation Antimalarials” (ACS Infect Dis, 2020).
Among all 69,000 compounds or so, about 8,600 (12%) showed an effect of 50% or more. The list comes from a sample in which strong results are over-represented; it also holds similar structures and randomly drawn compounds.

Tested on: Plasmodium berghei
Experiment: Screen against P. berghei liver stage (PbLuc), transformed with Luciferase, at 10uM
Format: functional, HepG2
Details: tested at 10 uM

Question: How did the INHIBITION turn out when `COCc1cc(N2CCOC(c3ccc(Cl)cc3)C2)ncn1` (configuration not stated) was run?
Answer: 8.64%

Question: For `CN1CCN(Cc2cn3c(n2)CN(Cc2ccccn2)CC3)CC1`, which INHIBITION is on record?
Answer: 24.9%

Question: Which INHIBITION does the source give for `COc1ccc(C2CCCN2c2ccc(C#N)cn2)c(OC)c1` (configuration not stated) here?
Answer: 37.7%

Question: For `Cc1cc(NC(=O)N2CCC[C@@H]2CO)nn1-c1ccccc1Cl`, which INHIBITION is on record?
Answer: 30.8%

Question: How did the INHIBITION turn out when `CNC(=O)N1CCOCC1c1c(C)nn(C)c1C` (configuration not stated) was run?
Answer: 28.7%

Question: With `Cc1cccc(CN2CCN(c3ncnc4[nH]cnc34)CC2CCO)n1` (configuration not stated) as the compound, how does the INHIBITION read?
Answer: 47.2%

Question: `COc1ccc(CN(C)[C@@H]2COC[C@H]2c2ccc(F)cc2)cc1` was tested. Which INHIBITION did it give?
Answer: 34.3%

Question: Which INHIBITION does the source give for `CN(C)C1CCN(C(=O)Cc2csc(-c3ncccn3)n2)CC1` here?
Answer: -31.3%

Question: For `CCc1ncc(CN2C[C@@H]3CC[C@H]2CN(C(=O)C2CCC2)C3)cn1`, which INHIBITION is on record?
Answer: 62.6%

Question: Which INHIBITION does the source give for `c1nc2c(c(N3CCCC(Cn4cncn4)C3)n1)CCC2` (configuration not stated) here?
Answer: 29.2%

Question: `CN1CCCN(C(=O)c2cccn2-c2ccc3c(c2)OCCO3)CC1` was tested. Which INHIBITION did it give?
Answer: 6.99%

Question: How did the INHIBITION turn out when `FC(F)CN1CCC(NCc2ccc(-n3cccn3)nc2)CC1` was run?
Answer: 48.2%

Question: `O=C(CCc1ccc(-c2ccccc2)[nH]1)N1CCCC(n2ccnc2)C1` (configuration not stated) was tested. Which INHIBITION did it give?
Answer: 3.5625%

Question: For `O=C(NCc1cnc2n1CCN(Cc1ccoc1)C2)c1ccno1`, which INHIBITION is on record?
Answer: 63.8%

Question: How did the INHIBITION turn out when `O=S(=O)(c1ccc(Cl)s1)N1CCN(Cc2nc(-c3ccco3)cs2)CC1` was run?
Answer: 86.6%

Question: `CCNC(=O)[C@@H]1C[C@H](N)CN1C1CCN(c2ccccc2OC)CC1` was tested. Which INHIBITION did it give?
Answer: 55.4%

Question: Which INHIBITION does the source give for `COCCN1C[C@@H]2CN(Cc3cccc(F)c3)CCC[C@]2(C(=O)O)C1` here?
Answer: -1.64%

Question: For `COCC1CCCN(C(=O)c2ccccc2NCc2cccnc2)C1` (configuration not stated), which INHIBITION is on record?
Answer: 18.9%

Question: How did the INHIBITION turn out when `COc1cccc(N2CCN(Cc3nccc(OC)c3OC)CC2=O)c1` was run?
Answer: 11.2%

Question: Which INHIBITION does the source give for `CN(C)CC1CN(Cc2ccc3c(c2)OCO3)Cc2nccn2C1` (configuration not stated) here?
Answer: 43.8%

Question: Which INHIBITION does the source give for `Cn1ncc(N2CCC(CNC(=O)[C@@H](N)c3ccccc3)CC2)cc1=O` here?
Answer: -12.4%

Question: `Cc1nnc([C@@H]2CC[C@@H]3[C@@H](CCN3C3CCOCC3)O2)o1` was tested. Which INHIBITION did it give?
Answer: 60.3%

Question: With `Cc1cc(NC(=O)CN2CCCC2c2c(C)nn(C)c2C)on1` (configuration not stated) as the compound, how does the INHIBITION read?
Answer: 5.03%

Question: How did the INHIBITION turn out when `CCc1nnc2n1CCN(C(=O)c1cnc(-c3cccs3)s1)C2` was run?
Answer: 19.3%

Question: Which INHIBITION does the source give for `COc1ccccc1CNC(=O)c1[nH]ncc1Cl` here?
Answer: 46.6%

Question: For `CC(=O)N1CCC2(CC1)COC(COCc1ccccn1)C2` (configuration not stated), which INHIBITION is on record?
Answer: 14.6%

Question: Which INHIBITION does the source give for `CC(C)CNC(=O)Nc1cccc(OCC#N)c1` here?
Answer: -8.4%

Question: With `Cn1ccnc1CN1CCOC(Cn2cccn2)C1` (configuration not stated) as the compound, how does the INHIBITION read?
Answer: 7.08%

Question: Which INHIBITION does the source give for `CC(C)N(CC(N)=O)Cc1csc(COc2ccc(F)cc2)n1` here?
Answer: 81.5%

Question: With `COc1ccc(C(CO)NC(=O)Nc2cccc(C(C)=O)c2)cc1` (configuration not stated) as the compound, how does the INHIBITION read?
Answer: -6.51%

Question: `Cc1cc(C)cc(CNC(C)c2c(C)nn(C)c2C)c1` (configuration not stated) was tested. Which INHIBITION did it give?
Answer: 58%

Question: With `Cc1ccc2nc(CN3CCCCC3C(=O)N3CCOCC3)cn2c1` (configuration not stated) as the compound, how does the INHIBITION read?
Answer: 20%

Question: Which INHIBITION does the source give for `Cc1ccc(C(=O)NCC(C)CN2CCCC2=O)c(=O)[nH]1` (configuration not stated) here?
Answer: 37.1%

Question: For `Cc1sc(Oc2ccccc2Cl)nc1C(=O)O`, which INHIBITION is on record?
Answer: 18.14%

Question: Which INHIBITION does the source give for `Cc1cc(C)c2cc(CNC3CCCCC3)c3nn(C)c(=O)n3c2c1` here?
Answer: 73.8%

Question: Which INHIBITION does the source give for `COc1ccc(OC)c(NC(=O)c2c(C)cn(C)c2CC(=O)O)c1` here?
Answer: 29%

Question: `Cc1cccc(CN2CCN3C(=O)NC[C@H]3C2)n1` was tested. Which INHIBITION did it give?
Answer: -27.5%
